The values that follow come from PubChem BioAssay AID588720 (NMMLSC, 2011).

Potency and affinity values are given separately. Active and inactive are the calls of the source.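 The calls were made as follows: active = good curve fit with EC50 under 10 µM, EC50 error below a tenth of EC50, span above a set limit; inactive = the rest.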

For the assay, the target named is Beta-adrenergic receptor kinase 1 (Homo sapiens) (UniProt P25098). As to the kind of experiment: GRK2 inhibitors displacing RNA aptamer, dose response, biochemical, flow cytometry beads, FAM-aptamer, powder set 1 (AID 588720).
Chain of Beta-adrenergic receptor kinase 1 (Homo sapiens) (P25098 whole entry, looked up): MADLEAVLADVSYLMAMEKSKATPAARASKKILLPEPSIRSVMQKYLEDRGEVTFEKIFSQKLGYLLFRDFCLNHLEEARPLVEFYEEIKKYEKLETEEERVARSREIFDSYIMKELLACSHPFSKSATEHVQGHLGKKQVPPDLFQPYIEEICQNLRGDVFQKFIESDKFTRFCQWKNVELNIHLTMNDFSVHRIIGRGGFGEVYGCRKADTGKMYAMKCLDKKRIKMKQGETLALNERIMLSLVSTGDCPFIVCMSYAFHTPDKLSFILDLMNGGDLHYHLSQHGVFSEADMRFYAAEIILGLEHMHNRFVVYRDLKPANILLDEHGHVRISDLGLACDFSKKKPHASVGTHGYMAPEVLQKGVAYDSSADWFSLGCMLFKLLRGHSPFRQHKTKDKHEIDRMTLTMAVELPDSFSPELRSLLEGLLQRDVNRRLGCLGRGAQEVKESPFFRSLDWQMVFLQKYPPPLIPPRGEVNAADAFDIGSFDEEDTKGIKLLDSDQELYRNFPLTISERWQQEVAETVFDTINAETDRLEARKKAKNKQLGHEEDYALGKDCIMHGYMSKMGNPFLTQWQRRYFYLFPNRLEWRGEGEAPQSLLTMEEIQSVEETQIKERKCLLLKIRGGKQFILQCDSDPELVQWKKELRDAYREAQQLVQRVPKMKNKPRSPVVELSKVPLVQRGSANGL

For `Cc1cc2ccccc2n1CCNC(=O)C(C)Oc1ccccc1` (configuration not stated), the molecule was called inactive.

With `Cc1ccc(CCNC(=O)CCS(=O)(=O)c2ccc(Br)cc2)cc1`, the molecule was classed as inactive.

Take `O=C(CN1CCc2ccccc21)NC(=O)NCc1ccccc1`: the molecule was called inactive.

For `O=C(O)C1CC(=O)N(c2ccc3c(c2)OCCO3)C1` (configuration not stated), the molecule was called inactive.

Consider `COC(=O)c1ccccc1NC(=O)CCS(=O)(=O)c1ccc(Br)s1`, for which the molecule was called inactive.

For `CC(=O)N1CCN(Cc2nc3cc(Cl)ccc3c(=O)[nH]2)CC1`, the call was inactive.

`Cc1cc2ccccc2n1CCNC(=O)c1cccs1`: the molecule was classed as inactive.
